Source: PubChem BioAssay (NCATS)
“And” between values parts separate entries of the source, which are not always exact repeats. Equal values may be shown once. A number with no mark means an inactive call. Records with an inconclusive call do not appear. The source made the active and inactive calls. The call rests on the fitted dose curve; in most records, active means well fitted curve in the direction sought with a large enough effect; inconclusive means small, poorly fitted or top-dose-only effect, or another doubt; inactive means no such curve, though single readings can be large; an effect the other way counts as inactive or inconclusive.

How the values were obtained:
[1] = qHTS for compounds that reverse cellular toxicity of Amyloid beta (A-beta) peptide in yeast: LOPAC Validation Assay (AID 720559);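 further: plate controls were DMSO for no effect and equimolar ferric chloride plus clioquinol rescue for full effect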
In short: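 Medium dispensed, compounds pinned, A-beta yeast suspension added; plates held at 30 C for 48 hr; absorbance measured at 600 nm to gauge growth; values scaled between DMSO and FeCl3/clioquinol (equimolar) controls.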

[2] = qHTS for Activators of Parkin Expression: LOPAC Validation Assay (NLuc Reporter) (AID 720572;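 further: 0% = DMSO and 100% = positive control compound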)
In short: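 Cells harboring the Parkin-promoter coincidence reporter were treated for 24 h at seven concentrations. NLuc output was measured sequentially after the FLuc channel and scaled between DMSO and positive control values.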

[3] = molecular target: T1, Hexokinase-4 (Homo sapiens) + Glucokinase regulatory protein (Homo sapiens) (UniProt P35557+Q14397); test: qHTS assay for inhibitors of recombinant human GCK-GKRP interaction: Diaphorase-coupled assay (AID 743205)
T1 sequence (P35557 whole entry, looked up): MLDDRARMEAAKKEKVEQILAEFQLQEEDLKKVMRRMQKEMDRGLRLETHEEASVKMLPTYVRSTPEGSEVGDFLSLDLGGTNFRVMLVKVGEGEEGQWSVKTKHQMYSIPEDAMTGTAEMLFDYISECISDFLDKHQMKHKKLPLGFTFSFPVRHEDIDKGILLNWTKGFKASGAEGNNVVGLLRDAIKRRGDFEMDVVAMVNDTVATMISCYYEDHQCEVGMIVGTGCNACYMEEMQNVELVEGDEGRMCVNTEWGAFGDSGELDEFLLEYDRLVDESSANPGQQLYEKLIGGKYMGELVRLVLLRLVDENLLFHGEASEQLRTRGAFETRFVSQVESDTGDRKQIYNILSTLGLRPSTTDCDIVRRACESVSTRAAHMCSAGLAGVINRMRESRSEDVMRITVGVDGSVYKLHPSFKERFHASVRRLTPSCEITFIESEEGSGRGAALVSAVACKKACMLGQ
T1 sequence (Q14397 whole entry, looked up): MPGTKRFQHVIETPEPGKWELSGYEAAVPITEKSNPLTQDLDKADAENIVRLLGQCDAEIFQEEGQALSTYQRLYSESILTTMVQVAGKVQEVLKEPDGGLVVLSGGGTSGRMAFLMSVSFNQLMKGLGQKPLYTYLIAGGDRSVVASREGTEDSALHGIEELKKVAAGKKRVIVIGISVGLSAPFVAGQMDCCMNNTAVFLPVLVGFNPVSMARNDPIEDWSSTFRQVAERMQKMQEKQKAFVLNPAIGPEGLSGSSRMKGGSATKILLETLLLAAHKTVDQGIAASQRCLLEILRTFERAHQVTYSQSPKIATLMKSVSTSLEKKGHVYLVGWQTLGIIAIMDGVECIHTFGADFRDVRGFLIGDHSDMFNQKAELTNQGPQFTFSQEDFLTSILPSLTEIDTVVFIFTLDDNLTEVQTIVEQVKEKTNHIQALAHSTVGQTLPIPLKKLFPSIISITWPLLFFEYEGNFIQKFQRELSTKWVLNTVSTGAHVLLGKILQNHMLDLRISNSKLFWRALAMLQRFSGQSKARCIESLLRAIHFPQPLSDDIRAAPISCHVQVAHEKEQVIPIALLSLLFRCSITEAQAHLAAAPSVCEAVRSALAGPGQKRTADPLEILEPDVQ
In short: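 25 mM Hepes pH 7.6, 5 mM glucose, 0.4 mM ATP, 4 U/ml G6PDH; 10 nM each GST-GCK/FLAG-GKRP. Kinetic fluorescence read, 1/min × 30 min. Normalized: DMSO ± enzyme = max/min.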

[4] = molecular target: T1, Hexokinase-4 (Homo sapiens) + Glucokinase regulatory protein (Homo sapiens); test: qHTS assay for inhibitors of recombinant human GCK-GKRP interaction: ADP-Glo assay (AID 743206);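 further: plate controls were DMSO plus enzyme for no effect and no enzyme for full effect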
In short: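 Pin-transferred compounds meet a 15 nM GST-GCK/15 nM FLAG-GKRP/2 uM S6P mix (dispense concentrations). ATP is then added to 0.4 mM final with 5 mM glucose, and the reaction runs 60 min at room temperature. ADP is quantified luminescently.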

[5] = molecular target: T1, Hexokinase-4 (Homo sapiens) + Glucokinase regulatory protein (Homo sapiens); test: qHTS assay for inhibitors of recombinant human GCK-GKRP interaction: HTRF assay (AID 743207);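 further: 0% = DMSO with GCK present and -100% = DMSO wells lacking GCK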
In short: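 5 nM GST-GCK + 5 nM FLAG-GKRP + 2 uM S6P, pH 7.1 buffer (25 mM Hepes, 2 mM MgCl2, 25 mM KCl, 1 mM DTT, Tween/BSA); pin-transferred cpd; anti-FLAG XL665/anti-GST K; 60 min RT; HTRF.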

[6] = qHTS Assay for Identifying Gametocytocidal Compounds (AID 743244); further: potency means the concentration at half of the fitted maximal effect;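 on max response: on the % scale 0 is the no-effect control and ±100 the full control effect; actives lower the fluorescent signal which means gametocytes are killed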; conditions: P. falciparum 3D7 stage III-V gametocytes, alamarBlue, 72 h; max response: stronger effect = lower value
In short: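 P. falciparum 3D7 stage III–V gametocytes (20,000 cells/well) were exposed to compounds for 72 h at 37 °C, 5% CO2. AlamarBlue was then added for 24 h; decreased resorufin fluorescence (Ex 525/Em 598 nm) indicated loss of viability.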

Q: With `CC(C)NC[C@H](O)c1ccc(O)c(O)c1` as the molecule, how does the outcome [1] read?
A: Its outcome is “inactive”.

Q: And the Potency [2]?
A: The Potency was “inactive”.

Q: And the outcome [3]?
A: Its outcome is “inactive”.

Q: What about the outcome [4] of the same molecule?
A: Its outcome is “inactive”.

Q: What about the outcome [5] of the same molecule?
A: The outcome was “inactive”.

Q: And the max response [6]?
A: The max response was -9.19% and 21.1%.

Q: For `Cc1ccc2nc(N)[nH]c(=O)c2c1Sc1ccncc1`, which max response [6] is on record?
A: The max response was -4.42%.

Q: With `CN(N=O)C(=O)N[C@@H]1[C@@H](O)[C@H](O)[C@@H](CO)O[C@@H]1O` as the molecule, how does the max response [6] read?
A: The max response was 5.26%.

Q: For `CCCCCCCCCCCCCCCCCCOCC(O)CO` (stereo not given), which max response [6] is on record?
A: The max response was 1.98%.

Q: Which max response [6] does the source give for `CC(C)(C)NCC(O)COc1ccc(NC(=O)NC2CCCCC2)cc1` (stereo not given) here?
A: The max response was 11.9%.

Q: Which outcome [1] does the source give for `CC(C)(C)c1onc(OCP(=O)(O)O)c1CC(N)C(=O)O` (stereo not given) here?
A: Its outcome is “inactive”.

Q: And the Potency [2]?
A: The Potency was “inactive”.

Q: And the outcome [3]?
A: The outcome was “inactive”.

Q: And the outcome [4]?
A: Its outcome is “inactive”.

Q: What about the outcome [5] of the same molecule?
A: The outcome was “inactive”.

Q: And the max response [6]?
A: Its max response is 18.1%.

Q: With `CC(COc1ccccc1)NC(C)C(O)c1ccc(O)cc1` (stereo not given) as the molecule, how does the max response [6] read?
A: The max response was 25.2%.

Q: For `C/C(=C(\CCOP(=O)(O)O)SC(=O)c1ccccc1)N(C=O)Cc1cnc(C)nc1N`, which max response [6] is on record?
A: The max response was 7.95%.

Q: Which max response [6] does the source give for `Nc1ccc(S(=O)(=O)NC(=O)c2ccccc2)cc1` here?
A: The max response was 7.19%.

Q: Which outcome [1] does the source give for `CCN(CC)CCOC(=O)C1(C2CCCCC2)CCCCC1` here?
A: The outcome was “inactive”.

Q: And the Potency [2]?
A: The Potency was “inactive”.

Q: What about the outcome [3] of the same molecule?
A: Its outcome is “inactive”.

Q: What about the outcome [4] of the same molecule?
A: Its outcome is “inactive”.

Q: What about the outcome [5] of the same molecule?
A: The outcome was “inactive”.

Q: And the max response [6]?
A: Its max response is 0.472% and 32.4%.

Q: With `NC1[C@H]2CN(c3nc4c(cc3F)c(=O)c(C(=O)O)cn4-c3ccc(F)cc3F)C[C@@H]12` (stereo not given in full) as the molecule, how does the max response [6] read?
A: Its max response is -0.422%.

Q: Which outcome [1] does the source give for `Cc1cc(N)c2ccccc2[n+]1CCCCCCCCCC[n+]1c(C)cc(N)c2ccccc21` here?
A: Its outcome is “inactive”.

Q: What about the Potency [2] of the same molecule?
A: Its Potency is “inactive”.

Q: And the outcome [3]?
A: Its outcome is “inactive”.

Q: What about the outcome [4] of the same molecule?
A: Its outcome is “inactive”.

Q: And the outcome [5]?
A: Its outcome is “inactive”.

Q: And the Potency [6]?
A: The Potency was 3.98 µM (active).

Q: For `Cc1ccc(C(C)C)cc2c(C)ccc1-2`, which max response [6] is on record?
A: Its max response is 3.45%.

Q: With `CO/N=C(\C(=O)N[C@@H]1C(=O)N2C(C(=O)O)=C(CSc3nc(=O)c(O)nn3C)CS[C@H]12)c1csc(N)n1` as the molecule, how does the max response [6] read?
A: Its max response is -6.47%.

Q: With `Cc1c(Cl)cccc1Nc1ccccc1C(=O)O` as the molecule, how does the max response [6] read?
A: The max response was -7.91%.

Q: Which max response [6] does the source give for `CC(C)(O)c1ccccc1CC[C@@H](SCC1(CC(=O)O)CC1)c1cccc(/C=C/c2ccc3ccc(Cl)cc3n2)c1` here?
A: Its max response is -7.08%.

Q: For `CCCCN1CCCC[C@H]1C(=O)Nc1c(C)cccc1C`, which max response [6] is on record?
A: Its max response is 12.1%.

Q: For `Cc1cccc(C)c1NC(=O)CN(CC(=O)O)CC(=O)O`, which max response [6] is on record?
A: The max response was -6.34%.

Q: Which max response [6] does the source give for `COc1ccc2c(c1)C(=O)N(CCc1ccc(S(=O)(=O)NC(=O)NC3CCCCC3)cc1)C(=O)C2(C)C` here?
A: Its max response is 22.2%.

Q: With `CN1[C@@H]2CC(OC(=O)[C@H](CO)c3ccccc3)C[C@H]1[C@@H]1O[C@@H]12` (stereo not given in full) as the molecule, how does the max response [6] read?
A: Its max response is 9.71% and 1.92%.

Q: Which max response [6] does the source give for `OCC(CO)N[C@H]1C[C@](O)(CO)[C@@H](O)[C@H](O)[C@H]1O` here?
A: Its max response is 7.19%.

Q: Which max response [6] does the source give for `CCN(CC)CCSC(=O)C(c1ccccc1)c1ccccc1` here?
A: The max response was -11.9%.

Q: For `O=S(=O)(O)c1cc(I)c(O)c2ncccc12`, which max response [6] is on record?
A: Its max response is 5.64%.

Q: Which max response [6] does the source give for `CN(C)CCCO[C@@H]1[C@H]2OC(C)(C)O[C@H]2O[C@@H]1C(O)CO` (stereo not given in full) here?
A: Its max response is -6.36%.

Q: With `C[C@H]1O[C@H](O[C@H]2[C@H](O)[C@@H](O)[C@@H](O[C@H]3[C@H](O)[C@@H](O)[C@H](O)O[C@@H]3CO)O[C@@H]2CO)[C@H](O)[C@@H](O)[C@@H]1N[C@H]1C=C(CO)[C@@H](O)[C@H](O)[C@H]1O` as the molecule, how does the max response [6] read?
A: Its max response is 2.05%.

Q: Which max response [6] does the source give for `c1ccc2c(CC3=NCCN3)cccc2c1` here?
A: The max response was 1.75% and 3.04% and -11%.

Q: With `CC1(C)CO[C@@H](CC(=O)O)CN1` as the molecule, how does the max response [6] read?
A: Its max response is 28.1%.

Q: With `O=C(O)c1ccccc1O` as the molecule, how does the max response [6] read?
A: The max response was 6.2% and -5.06%.

Q: Which max response [6] does the source give for `Cc1cc(C(C#N)c2ccc(Cl)cc2)c(Cl)cc1NC(=O)c1cc(I)cc(I)c1O` (stereo not given) here?
A: The max response was 0.496%.

Q: Which max response [6] does the source give for `c1ccc(CN(CC2=NCCN2)c2ccccc2)cc1` here?
A: Its max response is -10.1%.
